Most compounds without a hit are left out; they make up all but 12% or so of the library.
HCV inh – blocks hepatitis C virus; Huh7.5.1 HCVcc-Cre infection, luciferase reporter, 44 h; Potency, µM (highest dose often 41.8 µM), most hits filed as inhibitors; actives 3.4% (n = 340,000); AID 651820
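Infectious HCV cell culture screen: compound-treated cells (1,000/well, pre-plated 4 h) are infected with HCVcc-Cre at roughly 0.5 moi and grown 44 h. Infection is quantified by luciferase signal after 15 min substrate incubation at room temperature.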
AMA1 RON2 block – disrupts binding of P. falciparum AMA1 to RON2. AlphaScreen AMA1-biotinylated RON2 peptide binding. Potency, µM (highest dose often 58.2 µM), actives largely listed as inhibitors. actives 0.2% (n = 360,000); also: nearly all actives have a fitted effect of over 45% in size
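AMA1 (3D7) with his tag at 25 nM final met compounds first, then biotinylated RON2 peptide at 25 nM; detection used donor plus acceptor beads, 10 µg/mL apiece, read by AlphaScreen after 30 min at room temperature.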
NS1 inh – blocks influenza NS1 protein function; Potency, µM (top dose mostly 46.1 µM); actives 0.4% (n = 270,000); AID 2326; calls by dose curve; also: actives are rising curves; nearly all actives have a fitted effect of over 50% in size
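A cell-based growth assay was used: compounds that relieve NS1-induced slow growth of budding yeast raise OD600. Assay medium was yeast nitrogen base with ammonium sulphate and -URA supplement, pH 6.0, with 2% galactose.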
SARS PLpro yeast – SARS-CoV PLP inhibition in yeast; S. cerevisiae expressing SARS-CoV PLpro, growth rescue; Potency, µM (doses to about 32.9 µM), usual class: activators; actives 0.19% (n = 330,000); calls by dose curve; also: nearly all actives have a fitted effect of over 55% in size
Pf growth 96h – P. falciparum growth inhibition at 96 hour, primary screen for plastid delayed-death inhibitors. P. falciparum luciferase reporter growth, 96 h. Potency, µM (top dose mostly 28.7 µM), hits mostly inhibitors. actives 6.9% (n = 320,000)
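Parasite growth measured via integrated firefly luciferase reporter in P. falciparum. Infected erythrocytes at 2% hematocrit, 0.05% parasitemia final were treated 96 hours at 37 C under 5% CO2, and luminescence was read.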
Pf growth 48h – P. falciparum growth inhibition at 48 hours (one generation). Potency, µM (top dose mostly 28.7 µM), actives largely listed as inhibitors. P. falciparum luciferase growth in erythrocytes, 48 h. actives 5.9% (n = 310,000)
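Growth was read as firefly luciferase luminescence after a 48 h, 37 C, 5% CO2 exposure of compounds to reporter-bearing P. falciparum cultures (0.1% parasitemia, 2% hematocrit final) in Albumax-supplemented RPMI 1640.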
Large screens that a line does not name were inactive. Unless noted, calls follow the shape of the dose curve; as a rule, active = well fitted curve in the direction sought with a large enough effect; inconclusive = small, poorly fitted or top-dose-only effect, or another doubt; inactive = no such curve, though single readings can be large; an effect the other way counts as inactive or inconclusive.

CN(C)CCn1c(=O)n(Cc2ccco2)c(=O)c2c3c(sc21)CCCCC3	HCV inh inconclusive, Pf growth 96h 7.38µM, Pf growth 48h inconclusive
COc1cc(CC(=O)OCC(=O)NCc2ccco2)cc(OC)c1OC	none (no result: NS1 inh, Pf growth 96h, Pf growth 48h)
Cc1cc(N(C)Cc2ccccc2)nc2cc(O)ccc12	Pf growth 48h 1.65µM
COc1ccc(C(C)=O)cc1CSc1nnc(-c2ccncc2)n1C	Pf growth 96h inconclusive (no result: NS1 inh)
CC(C)[C@@H]1NC(=O)c2cc([N+](=O)[O-])cc(I)c2NCC[C@@H](C(N)=O)NC(=O)[C@H](CO)NC1=O	none (no result: AMA1 RON2 block)
COc1ccc(Oc2ccc(-c3ccn[nH]3)cc2)cc1	none
O=C(CN(c1ccc2c(c1)OCCO2)S(=O)(=O)c1ccccc1)NCc1ccc(Cl)cc1	HCV inh inconclusive, Pf growth 96h 12µM
CCOC(=O)[C@H]1[C@H]2COc3ccccc3[C@@H]2N2C(=O)c3cc(OC)ccc3NC(=O)[C@@]12C	Pf growth 96h inconclusive, Pf growth 48h 5.2µM (no result: NS1 inh)
CCN(CC)c1ccc(C2C3CCCCC3(O)CCN2CC(=O)N2CCCCC2)cc1 (stereo not given)	Pf growth 96h inconclusive, Pf growth 48h inconclusive
CN1C(=O)C2(N=c3ccccc3=N2)c2ccccc21	HCV inh 11µM
CCc1ccc(CN(C)C(=O)CCc2nnc(COc3ccccc3)o2)cc1	Pf growth 96h inconclusive
COc1ccc(CN(Cc2cc3cc4c(cc3[nH]c2=O)OCO4)C(=O)NC2CCCCC2)cc1	HCV inh inconclusive, NS1 inh inconclusive, Pf growth 48h 4.7µM
CC1CCCCC1NS(=O)(=O)c1ccc(S(=O)(=O)NCc2ccncc2)cc1 (stereo not given)	HCV inh inconclusive, NS1 inh inconclusive, Pf growth 96h inconclusive, Pf growth 48h 14.7µM
O=C(C[C@H]1C/C=C\CCC(=O)O[C@@H](c2ccccc2)CNC1=O)NCCO	none (no result: NS1 inh, Pf growth 96h, Pf growth 48h)
CC1Cc2cc(/C(O)=C3/C(=O)C(=O)N(CCCN4CCOCC4)C3c3ccc(C(C)C)cc3)ccc2O1 (stereo not given)	Pf growth 96h inconclusive, Pf growth 48h inconclusive
Cc1ccc(CN2CCSc3ccc(C(=O)NC4CCCC4)cc32)cc1	Pf growth 96h inconclusive, Pf growth 48h inconclusive
COC(=O)c1cc(NC(=O)C2(S(=O)(=O)c3ccc(C)cc3)CC2)cc(C(=O)OC)c1	Pf growth 96h inconclusive
Cc1ccc2cccc(OCCCOc3ccccc3F)c2n1	HCV inh 10µM
Cn1c(=O)c2c(nc(NCCCN3CCOCC3)n2Cc2ccc(Cl)cc2)n(C)c1=O	NS1 inh inconclusive
CCN(CC)c1nc(Nc2ccc(Cl)cc2)nc(OCC#N)n1	HCV inh inconclusive (no result: Pf growth 96h)
CCCNC(=O)OC[C@H]1O[C@H](CCO/N=C/C[C@@H]2C=C[C@H](OC(C)=O)[C@@H](COC(C)=O)O2)C=C[C@@H]1Oc1ccc(OC)cc1	Pf growth 96h inconclusive, Pf growth 48h inconclusive (no result: AMA1 RON2 block)
O=C(Nc1ccc(NS(=O)(=O)c2ccccc2)cc1)c1ccccc1Cl	HCV inh inconclusive (no result: NS1 inh, Pf growth 96h, Pf growth 48h)
C=CCn1nc(-c2ccccc2)cc1C(=O)OCC	none (no result: NS1 inh, SARS PLpro yeast, Pf growth 96h, Pf growth 48h)
COc1ccc(C(=O)Nc2ccc(C3=NNC(=O)CC3C)cc2NC(=O)c2ccc(OC)cc2)cc1 (stereo not given)	HCV inh 10µM, Pf growth 96h inconclusive, Pf growth 48h inconclusive (no result: NS1 inh)
CCOC(=O)[C@@H]1[C@H]2COc3ccccc3[C@@H]2N2C(=O)N(c3ccc(OC)cc3)C(=O)[C@@]12C	none
COc1ccc(CCNC(=O)CC2Nc3ccccc3NC2=O)cc1OC (stereo not given)	Pf growth 96h 1.47µM, Pf growth 48h inconclusive
N[C@H](Cc1ccc2oc3cc(=O)c4ccccc4c-3nc2c1)C(=O)O	none (no result: HCV inh, AMA1 RON2 block, SARS PLpro yeast, Pf growth 96h, Pf growth 48h)
Cn1c(-c2c(N)n(C3CCCC3)c3nc4ccccc4nc23)nc2ccccc21	HCV inh inconclusive, Pf growth 96h 8.3µM, Pf growth 48h 12µM
COCC(=O)Nc1ccc(N2CCCC2)c(S(=O)(=O)Nc2ccccc2OC)c1	Pf growth 96h 5.2µM, Pf growth 48h 2.6µM (no result: NS1 inh)
NC1=NC(S)C2N=CN=C2N1 (stereo not given)	Pf growth 96h 7.57µM, Pf growth 48h inconclusive (no result: HCV inh, AMA1 RON2 block, NS1 inh, SARS PLpro yeast)
CCOc1ccc(C(=O)NCC(=O)NCC(c2cccs2)N2CCOCC2)cc1 (stereo not given)	none (no result: NS1 inh, SARS PLpro yeast)
CCOc1ccc(S(=O)(=O)n2cc(-c3ccccc3)c(N)n2)cc1	Pf growth 96h inconclusive, Pf growth 48h inconclusive
C/C1=C2/[N-]C(C(CC(N)=O)[C@@]2(C)CCC(=O)NCC(C)OP(=O)([O-])O[C@H]2[C@@H](O)[C@@H](n3cnc4cc(C)c(C)cc43)O[C@@H]2CO)[C@]2(C)N=C(/C(C)=C3N=C(/C=C4N=C1C(CCC(N)=O)C\4(C)C)[C@@H](CCC(N)=O)[C@]\3(C)CC(N)=O)[C@@H](CCC(N)=O)[C@]2(C)CC(N)=O.CC(=O)O.[Co] (stereo not given in full)	Pf growth 96h 0.675µM, Pf growth 48h 0.849µM (no result: HCV inh, AMA1 RON2 block, NS1 inh, SARS PLpro yeast)
Cc1ccc(C(=O)NC(=S)Nc2c(C)ccc3nsnc23)cc1	SARS PLpro yeast 13µM
COC(=O)c1c(NC(=O)CCCC(=O)O)sc(C)c1C	none
Nc1nonc1-n1nnc(C(=O)N/N=C/c2ccc(F)cc2)c1-c1ccc2c(c1)OCO2	Pf growth 96h 0.0657µM, Pf growth 48h 0.117µM
Cc1c(Br)c([N+](=O)[O-])nn1CC(=O)Nc1c(C)n(C)n(-c2ccccc2)c1=O	Pf growth 96h 2.9µM
CS(=O)(=O)c1ccc(Cl)c(NC(=O)CCl)c1	HCV inh inconclusive, Pf growth 96h inconclusive, Pf growth 48h 9.3µM (no result: NS1 inh)
Cc1ccc(C(=O)c2oc3ccccc3c2NC(=O)c2cc(-c3cc(C)ccc3O)n[nH]2)cc1	Pf growth 96h 0.329µM, Pf growth 48h 0.329µM
Cc1ccc(/C=N/NC(=O)c2nnn(-c3nonc3N)c2-c2ccc3c(c2)OCO3)s1	Pf growth 96h inconclusive, Pf growth 48h 0.26µM
CCN1C(=O)[C@@H]2[C@@H](c3ccc(-c4ccc(C(C)=O)cc4)cc3)N3CCC[C@@]3(C(=O)OC)[C@@H]2C1=O	Pf growth 96h inconclusive, Pf growth 48h 9.3µM (no result: NS1 inh)
CCCC/C(C)=C/[C@@H](NP(=O)(c1ccccc1)c1ccccc1)c1ccccc1	HCV inh 2.8µM, Pf growth 96h 15µM, Pf growth 48h inconclusive
N/C(=N\N=C/c1ccc(F)cc1)N/N=C\c1ccc(F)cc1	Pf growth 96h inconclusive, Pf growth 48h 0.74µM
CCc1ccc(C(=O)COC(=O)[C@@H](NC(N)=O)[C@@H](C)CC)cc1	none
CCCCn1c(SCC(=O)Nc2ccc(OC)cc2)nc2ccc(N3CCOCC3)cc2c1=O	Pf growth 96h inconclusive, Pf growth 48h inconclusive
CC1CCc2nc(/C(C#N)=C/c3ccncc3)sc2C1 (stereo not given)	Pf growth 48h inconclusive (no result: NS1 inh)
COc1ccc2c(c1)[C@H]1[C@H](CO2)[C@H](c2ccccc2)[C@]2(C)C(=O)Nc3ccc(Cl)cc3C(=O)N12	HCV inh inconclusive (no result: NS1 inh, SARS PLpro yeast, Pf growth 96h, Pf growth 48h)
CCN(CC)C(=O)CSc1nnc(-c2ccncc2)n1N	none
Cc1nc2c(-c3ccccc3)c(C)nn2c(SCC(N)=O)c1Cc1ccccc1	HCV inh inconclusive, Pf growth 96h inconclusive, Pf growth 48h inconclusive
CC(=O)Nc1cc(-c2cccc(N)c2)cn2c(-c3ccc(C(C)=O)cc3)cnc12	none (no result: HCV inh, NS1 inh, SARS PLpro yeast, Pf growth 96h, Pf growth 48h)
COc1ccccc1NC(=S)N(CCc1nc2cc(C)c(C)cc2[nH]1)Cc1cccnc1	HCV inh inconclusive, Pf growth 96h inconclusive, Pf growth 48h 10.4µM
COc1ccc(S(=O)(=O)N2CCOCC2)cc1NC(=O)COc1ccc2c(C)cc(=O)oc2c1	none (no result: NS1 inh, Pf growth 96h, Pf growth 48h)
CC(C)(C)c1ccc(Cn2nc(CC(=O)O)c3ccccc3c2=O)cc1	none
Cc1nc(N/N=C/c2cccc(F)c2)cc(N2CCOCC2)n1	HCV inh inconclusive, Pf growth 96h 9.3µM, Pf growth 48h inconclusive
CC(Oc1cc2oc(=O)c3c(c2cc1Cl)CCC3)C(=O)NCCCn1ccnc1 (stereo not given)	Pf growth 96h inconclusive
CCOc1ccc(/C=N/NC(=O)c2cc3c(OC)cc(OC)cc3[nH]2)cc1OC	HCV inh inconclusive, Pf growth 96h 0.93µM, Pf growth 48h 1.7µM
